Assay results published in PubChem BioAssay AID651858 (Broad Institute, 2012).
The other results are listed elsewhere or left out. The source made the active and inactive calls.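 Rule for the calls: active = at highest dose tested, delta Tm positive; inactive = the rest.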

Experiment: dye-only thermal melt shift artefacts – biochemical, thermal shift counterscreen, cherry-pick, artefact control for Keap1-Nrf2 interaction inhibitor project, dose response (AID 651858)
Details: Sypro Orange dye-only thermal melt, no protein, top dose 50 µM, hits give high values

SMILES	delta Tm
O=C(Nc1ccccn1)C1CCN(S(=O)(=O)c2ccc3c(c2)OCCO3)CC1	-21.3 °C (inactive)
Nc1ccc2nc3c(=O)[nH]c(=S)[nH]c3nc2c1	-27.3 °C (inactive)
COc1ccc(C2c3ccc(O)cc3Oc3ncn(CCCO)c(=N)c32)cc1OC (stereo not given)	-26.7 °C (inactive)
CCCC1OC23CCCCC2C(C#N)(C#N)C1(C#N)C(=N)O3 (stereo not given)	-28.4 °C (inactive)
CCCC(=O)Nc1ccc(C(=O)NCCCn2ccnc2)cc1	-28 °C (inactive)
